Source: PubChem
An excerpt weighted towards active compounds, which were near 7.9% of everything screened.
SW480 rereplic = A quantitative high throughput screen for small molecules that induce DNA re-replication in SW480 colon adenocarcinoma cells | SW480 DNA re-replication, Hoechst DNA content imaging, 48 h | Potency, µM (titrated, usually from 46.1 µM), most hits filed as activators | 340,000 tested, 1.8% active; note: nearly all actives have a fitted effect of over 55% in size
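Per well, 250 cells were exposed to pinned compound for 48 hr. Nuclear DNA was visualised with Hoechst (40 min, 37 C) and total object intensity recorded by fluorescence scanning.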
HT1080 IDH1KD tx = qHTS for induction of synthetic lethality in tumor cells producing 2HG: qHTS for the HT-1080-IDH1KD cell line | HT-1080 IDH1 knockdown viability, ATP luminescence, 48 h | Potency, µM (doses to about 46.1 µM), hits mostly cytotoxic | 360,000 tested, 2% active
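Knockdown cells (IDH1KD HT-1080) received compounds 2 h after plating at 750 cells/well and were kept 48 h at 37 °C in 5% FBS RPMI. A CellTiter-Glo luminescence read gave % activity for curve fitting.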
HT1080-NT tox = qHTS for induction of synthetic lethality in tumor cells producing 2HG: qHTS for the HT-1080-NT fibrosarcoma cell line. HT-1080-NT fibrosarcoma viability, CellTiter-Glo ATP luminescence, 48 h. Potency, µM (doses to about 46.1 µM), actives largely listed as cytotoxic. 360,000 tested, 1.6% active. AID 686970, 2013;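 note: NT is the 2HG producing partner of a matched IDH1 knockdown line; nearly all actives have a fitted effect of over 55% in size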
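A 48-hour cytotoxicity screen used HT-1080-NT cells plated 2 hours before compound delivery. ATP-based CellTiter-Glo luminescence measured viability, normalized to DMSO and no-cell controls.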
KB-3-1 tox = qHTS assay for MDR1-selective chemotherapeutics: Primary screen using the parental adenocarcinoma cell KB-3-1; KB-3-1 viability, CellTiter-Glo ATP luminescence, 72 h; Potency, µM (series often up to 46.1 µM), usual class: cytotoxic; 400,000 tested, 1.4% active; AID 1347075, 2019; note: nearly all actives have a fitted effect of over 60% in size
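Parental KB-3-1 viability, qHTS format: 72 h compound exposure, 37 °C; CellTiter-Glo; media-only wells and DMSO plates as controls; concentration-effect fits on corrected data.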
MCF10A rerep = A quantitative high throughput screen for small molecules that induce DNA re-replication in MCF 10a normal breast cells; Potency, µM (titrated, usually from 46.1 µM), hits mostly activators; 350,000 tested, 2.9% active; MCF 10A DNA re-replication, Hoechst nuclear intensity, 48 h; note: nearly all actives have a fitted effect of over 50% in size
KB-V1 MDR tox = qHTS assay for MDR1-selective chemotherapeutics: Primary screen using the drug-selected MDR subline cells KB-V1. AID 1347076, 2019. 400,000 tested, 3.4% active. KB-V1 MDR cells viability, CellTiter-Glo, 72 h. Potency, µM (series often up to 46.1 µM), usual class: cytotoxic; note: nearly all actives have a fitted effect of over 60% in size
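Cytotoxicity via CellTiter-Glo luminescence after 72 h compound exposure at 37 degrees C. Cells: drug-selected KB-V1 line, DMEM phenol-red free plus 10% FBS. Compounds tested at multiple concentrations; normalized data fitted to concentration-effect curves.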
Each line names hits and unclear results; the compound was inactive in the other large screens; ! = not confirmed by another sample. Calls come from the whole dose curve; as a rule, active = well fitted curve in the direction sought with a large enough effect; inconclusive = small, poorly fitted or top-dose-only effect, or another doubt; inactive = no such curve, though single readings can be large; an effect the other way counts as inactive or inconclusive.

CC(C)C[C@H]1CN(CCCC[C@@H]2CNC(=O)C(=O)N2Cc2ccccc2)C(=O)C(=O)N1CCc1ccccc1	none (no result: SW480 rereplic, MCF10A rerep)
COc1ccc(C(=O)NCCS(=O)(=O)N(C)C2CCCCC2)cc1	KB-V1 MDR tox 18.4µM
Cc1ccc2cc(C#N)c(NCCNC(=O)C3CCC3)nc2c1C	SW480 rereplic inconclusive, KB-3-1 tox inconclusive, MCF10A rerep inconclusive, KB-V1 MDR tox 15µM
O=c1[nH]c2cc(S(=O)(=O)CCO)ccc2o1	none
CCC(Sc1nc2ccccc2s1)C(=O)Nc1nnc(C)s1 (stereo unspecified)	MCF10A rerep inconclusive, KB-V1 MDR tox 16µM
CCOc1cccc(C(=O)Nc2cccc(-c3nnc(-c4ccccc4)o3)c2)c1	SW480 rereplic inconclusive, MCF10A rerep inconclusive
CC(C)c1ccccc1OCC(=O)NCC(c1cccs1)N1CCOCC1 (stereo unspecified)	KB-V1 MDR tox 18.4µM
Cc1cccc(C)c1OCc1cc(C(=O)N2CC3C[C@@H]4CC2C[C@H](C3)C4)no1	MCF10A rerep 18µM, KB-V1 MDR tox inconclusive
Cc1ccccc1OCCC(=O)Nc1ccccc1C(=O)N1CCCCC1	KB-V1 MDR tox 8.2µM
COc1ccc(C)cc1NC(=O)C(C)N(c1ccc(C)cc1)S(C)(=O)=O (stereo unspecified)	none
Cc1ccc(C)c(Oc2cc(NC(=O)CCCn3nc(C)c([N+](=O)[O-])c3C)cc([N+](=O)[O-])c2)c1	SW480 rereplic inconclusive, HT1080 IDH1KD tx inconclusive, HT1080-NT tox 16µM, KB-3-1 tox inconclusive, MCF10A rerep inconclusive, KB-V1 MDR tox 10µM
Cn1nc(C(F)(F)F)c(-c2ccc(F)cc2)c1NC(=O)Nc1ccc(F)cc1	HT1080 IDH1KD tx inconclusive, HT1080-NT tox 23µM, KB-3-1 tox inconclusive, KB-V1 MDR tox inconclusive
CCC1=NN(C(=O)c2ccccc2Br)C(O)(c2ccc(Br)cc2)C1 (stereo unspecified)	none
Cc1cc(-c2nc3ccccc3s2)ccc1N	SW480 rereplic inconclusive, KB-3-1 tox inconclusive, MCF10A rerep 20.6µM, KB-V1 MDR tox 18.4µM
CCOC(=O)c1cc2cc(OC)ccc2n1C1CCN(CCc2ccccc2)CC1	HT1080 IDH1KD tx 18µM, HT1080-NT tox inconclusive, KB-3-1 tox inconclusive (no result: SW480 rereplic, MCF10A rerep)
Cc1ccccc1OCC(=O)Nc1ccc(N2CCN(S(C)(=O)=O)CC2)cc1	KB-V1 MDR tox 3.7µM
CNc1oc(-c2ccc(Cl)cc2)nc1P(=O)(c1ccccc1)c1ccccc1	HT1080 IDH1KD tx inconclusive, HT1080-NT tox inconclusive, KB-3-1 tox inconclusive, MCF10A rerep 16.4µM, KB-V1 MDR tox inconclusive
CCC(=O)Nc1nn(CC(C)C)c2nc3ccc(C)cc3cc12	SW480 rereplic 18µM, MCF10A rerep inconclusive
CCN(CC)S(=O)(=O)c1ccc2c(c1)c(=O)c(C(=O)NCc1cccs1)cn2C	KB-V1 MDR tox 6.51µM
CCOC(=O)N1CCN(CCC(=O)Nc2ccc(Br)c(C)c2)CC1	KB-3-1 tox inconclusive, KB-V1 MDR tox 18µM
Cc1ccc(C2=CC(=O)CC(C)(C)C2)cc1	none
O=C(Nc1ccccc1)[C@@H]1CC=C[C@@H]2CCN(Cc3ccc(Cl)c(Cl)c3)C(=O)[C@@H]21	HT1080 IDH1KD tx inconclusive, HT1080-NT tox inconclusive, KB-V1 MDR tox 21µM!
CCCC(=O)Nc1nn(CCC)c2nc3ccccc3cc12	KB-V1 MDR tox inconclusive
Cc1ccc(C(=O)Nc2ccc(Br)cc2)cc1S(=O)(=O)NCc1ccccc1	KB-3-1 tox inconclusive (no result: SW480 rereplic, HT1080 IDH1KD tx, HT1080-NT tox, MCF10A rerep)
CCOC(=O)c1sc2nccc(N(C)C)c2c1N=CNOCc1c(F)cccc1Cl	SW480 rereplic inconclusive, MCF10A rerep 15µM, KB-V1 MDR tox inconclusive
CN(CCc1ccccn1)C(=O)CCC1CCCN(C(=O)c2cccc(N(C)C)c2)C1 (stereo unspecified)	none
COc1cccc(-c2nc(SCC(=O)Nc3ccc4c(c3)OCO4)c(-c3ccccc3)[nH]2)c1	KB-V1 MDR tox inconclusive (no result: SW480 rereplic, HT1080 IDH1KD tx, HT1080-NT tox, MCF10A rerep)
CN(C)/C=N/c1c(C#N)cnn1-c1ccc(C(F)(F)F)cn1	MCF10A rerep 15µM
O=C(c1cc2nc(-c3ccc(F)cc3)cc(C(F)(F)F)n2n1)N1CCCCC1c1cccnc1 (stereo unspecified)	SW480 rereplic inconclusive, HT1080 IDH1KD tx 18.4µM, HT1080-NT tox inconclusive, KB-3-1 tox 3.26µM, MCF10A rerep inconclusive, KB-V1 MDR tox inconclusive
CCOc1ccc(/C=C2\SC(=S)NC2=O)cc1OC	none
O=C(Nc1cccnc1Cl)c1cc2c(s1)-c1ccccc1OC2	MCF10A rerep 18µM
COc1ccccc1-n1ccnc(SCC(=O)NCc2ccccc2Cl)c1=O	KB-V1 MDR tox 20.6µM
Cc1cc(Nc2cccc(F)c2)n2nc(-c3ccco3)nc2n1	none (no result: SW480 rereplic, HT1080 IDH1KD tx, HT1080-NT tox, MCF10A rerep)
CCc1c(C)sc(NC(=O)CCc2ccc(OC)cc2)c1C(N)=O	KB-V1 MDR tox 21µM
COc1cccc2c1nc(C)c1cc(C)oc12	none
O=C(OCC(=O)N1CCOCC1)c1ccc2ccccc2c1O	none
CC(=O)N1CCc2c(sc(NC(=O)c3ccc([N+](=O)[O-])o3)c2C#N)C1	SW480 rereplic 2.3µM, HT1080 IDH1KD tx 2.9µM, HT1080-NT tox 1.8µM, KB-3-1 tox inconclusive, MCF10A rerep 1.5µM
CCN(C(=O)CSc1nc(N)cc(N)n1)C1CCS(=O)(=O)C1 (stereo unspecified)	none
OC[C@@H]1CN(Cc2ccncc2)C[C@H](n2cnc3c(N4CCCC4)ncnc32)O1	none (no result: SW480 rereplic, MCF10A rerep)
Cc1sc2ncnc(N/N=C/c3cccc(O)c3)c2c1C	HT1080 IDH1KD tx inconclusive, HT1080-NT tox inconclusive
CCOC(=O)c1cc(CC)sc1NC(=O)c1cc([N+](=O)[O-])ccc1N1CCOCC1	SW480 rereplic 2.31µM, HT1080 IDH1KD tx inconclusive, HT1080-NT tox inconclusive, KB-3-1 tox 1.03µM, MCF10A rerep inconclusive
CCCCNC(=O)C1(C)CCN1Cc1cc(C)ccc1C (stereo unspecified)	none (no result: SW480 rereplic, MCF10A rerep)
CC(C)CCSc1cc(NCCO)c([N+](=O)[O-])c2nonc12	SW480 rereplic inconclusive, HT1080 IDH1KD tx 18µM, HT1080-NT tox inconclusive, MCF10A rerep inconclusive
